# Screening data (PubChem)
# The list is not random: actives were taken first. Their share in the collection is about 3.4%.
# MITF inh = human MITF inhibition, primary screen; O75030; AlphaScreen MITF homodimerization, bead proximity signal; inhibition, % at 2.6 µM; actives 0.91% (n = 650,000); AID 1259374; in the data active = inhibition above about 50%;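 note: 0% = vehicle wells with protein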
# GPR151 activ = activates the human receptor GPR151; Q8TDV0; PathHunter beta-arrestin GPR151 cells, luminescence; activation, % at 11.2 µM; actives 1% (n = 650,000); in the data active = activation above about 4.9%;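 note: 0% = median of compound wells and 100% = cells with positive control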
# FBW7 activator = activators of human E3 ligase FBW7; normalized activity (activation), % at 26.1 µM; AlphaScreen FBW7–phospho-cyclin E peptide binding, activator screen; Q969H0; actives 0.13% (n = 650,000); in the data active = normalized activity above about 1.9%;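 note: purified mutant Fbw7 with reduced substrate affinity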
# Target sequence (Q969H0 whole entry, looked up): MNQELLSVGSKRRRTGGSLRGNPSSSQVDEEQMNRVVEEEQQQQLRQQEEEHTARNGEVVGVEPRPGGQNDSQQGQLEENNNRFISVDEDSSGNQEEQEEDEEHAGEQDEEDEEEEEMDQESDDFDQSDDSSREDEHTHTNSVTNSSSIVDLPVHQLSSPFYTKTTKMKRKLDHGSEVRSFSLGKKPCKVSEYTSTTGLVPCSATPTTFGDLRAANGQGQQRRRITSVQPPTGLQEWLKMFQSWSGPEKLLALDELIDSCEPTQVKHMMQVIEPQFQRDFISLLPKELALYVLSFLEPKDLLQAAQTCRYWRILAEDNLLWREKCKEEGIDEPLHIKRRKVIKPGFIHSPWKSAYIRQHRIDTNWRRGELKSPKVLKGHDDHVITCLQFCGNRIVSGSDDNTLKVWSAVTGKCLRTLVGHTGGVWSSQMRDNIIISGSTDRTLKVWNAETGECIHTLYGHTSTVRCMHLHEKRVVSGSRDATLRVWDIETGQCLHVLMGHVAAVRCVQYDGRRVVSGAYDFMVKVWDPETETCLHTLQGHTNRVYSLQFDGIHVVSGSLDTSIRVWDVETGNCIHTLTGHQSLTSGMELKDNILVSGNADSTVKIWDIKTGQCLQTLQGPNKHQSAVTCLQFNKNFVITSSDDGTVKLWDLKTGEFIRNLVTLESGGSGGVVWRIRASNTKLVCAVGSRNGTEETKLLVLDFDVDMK
# TEAD-YAP inh = TEAD-YAP interaction inhibition; inhibition, % at 9.12 µM; actives 1.4% (n = 640,000); AID 1259422; HEK-TIYL cells, TEAD-Gal4/YAP UAS-luciferase luminescence; in the data active = inhibition above about 32%;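 note: 0% = median of test compound wells and 100% = reference inhibitor wells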
# GPR151 conf act = human GPR151 activation, confirmation screen; 6,700 tested, under 10 active; shares compounds with GPR151 activ; AID 1508609; GPR151 PathHunter beta-arrestin cells, luminescence, 90 min; % of EA-reagent control over plate median; activation, % at 11.2 µM;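 active = mean percent activation across replicates above the confirmation screen cutoff of 4.91%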
# GPR119 ag = GPR119 activation, counter-screen for GPR151 activators | shares compounds with GPR151 activ | actives 0.3% (n = 6,700) | activation, % at 11.2 µM | GPR119 PathHunter beta-arrestin cells, luminescence, 90 min; 0 = compound-well median, 100 = enzyme-acceptor control | AID 1508611;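 active = mean percent activation in the counterscreen above 29.09%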;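 note: counterscreen on off-target GPR119 to flag nonselective hits from the GPR151 activator screen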
# An asterisk follows results filed as active; · = not tested or not shown.
SMILES,MITF inh,GPR151 activ,FBW7 activator,TEAD-YAP inh,GPR151 conf act,GPR119 ag
CSc1ncc(CN2CCN(C3CCCC3)C(CCO)C2)cn1 (stereo not drawn),-1,9.7*,0,3,0,0
Cc1ccc(C(=O)NCc2ccccc2C2CC2)cc1,-6,2,0,-19,·,·
O=C1/C(=C/c2ccco2)CCc2ccccc21,22,-3,0,-54,·,·
CC(=O)c1ccc(S(=O)(=O)NCCC(C)C)cc1,5,1,0,8,·,·
COc1ccc(Nc2cc(-c3cncc(-c4cccs4)c3)nc(C)n2)cc1,5,6.0*,0,2,-1,-11
CCOc1ccccc1NC(=O)c1ccoc1C,6,5.9*,0,9,1,-7
CSc1nnc(-c2ccco2)n1-c1ccccc1,3,5.1*,0,-3,1,13
CN(Cc1ccccc1)C1(O)C(=O)Nc2ccc([N+](=O)[O-])cc21 (stereo not drawn),-4,12*,0,5,-1,10
CCOC(=O)c1ccc(-n2c(C)cn3c4c(=O)n(CCC(C)C)c(=O)n(C)c4nc23)cc1,1,5.1*,0,10,0,5
CCOC(=O)C1=C(C)N=c2s/c(=C\c3ccc(Br)o3)c(=O)n2C1c1cccs1 (stereo not drawn),2,4.9*,0,6,-1,0
Cc1cc(C)cc(NS(=O)(=O)c2ccc3c(c2)OCC(=O)N3)c1,-8,1,0,-12,·,·
OC1C(O)C(O)C(O)C(O)C1O (stereo not drawn),12,-1,0,0,·,·
CN(Cc1ccccc1)C(=O)COC(=O)/C=C/c1ccco1,11,-1,0,-5,·,·
CC(=O)NNC(=O)CSc1nc(C2CC2)nc2sc3c(c12)CCC(C)C3 (stereo not drawn),4,-1,0,-5,·,·
CCc1ccc(-c2nc(=S)[nH][nH]2)cc1,-1,7.6*,0,-21,1,6
CCC(C)NC(=O)C1=C(C)C(=O)OC12CCCCC2 (stereo not drawn),3,12*,0,1,-1,-6
CCNC(=S)N1CCN(Cc2ccc(F)cc2)CC1,13,6.6*,0,-2,0,-10
CC1(C)CC(=O)C2=C(C1)N=C1SCCC(=O)N1C2c1ccc(Cl)cc1 (stereo not drawn),11,0,0,-15,·,·
NS(=O)(=O)c1ccc(CCNC(=O)c2cccc(C#CC3(O)CCCCC3)c2)cc1,-9,5.0*,0,0,1,-5
COc1ccc2ccc(=O)oc2c1,0,5.0*,0,5,0,3
CC1(C(=O)NNC(=O)Nc2cccc([N+](=O)[O-])c2)CC1(Cl)Cl (stereo not drawn),7,6.4*,0,1,0,-1
NC(CC(=O)O)C(=O)O (stereo not drawn),12,7.8*,0,-17,0,3
COc1ccc(C2C(=O)N(C3CCCC3)CC(=O)N2Cc2cccs2)cc1 (stereo not drawn),-2,11*,0,2,1,14
CCc1ccccc1NC(=S)Nc1nc2ccc(F)cc2s1,-3,5.5*,0,46*,0,-8
CCCOc1ccc(-c2nnc(SCC(N)=O)n2-c2ccccc2)cc1,-2,5.3*,0,8,0,3
SMILES,MITF inh,GPR151 activ,FBW7 activator,TEAD-YAP inh,GPR151 conf act,GPR119 ag
CS(=O)(=O)N(CC(=O)Nc1ccc(Cl)c(Cl)c1)c1ccc2c(c1)OCO2,-1,0,1,-1,·,·
CCOc1ccc2ccccc2c1C(=O)Oc1coc(CSc2nc(C)cc(C)n2)cc1=O,13,3,0,-9,·,·
O=C1ON=C(c2ccccc2)/C1=C/C=C/c1ccco1,38,-1,0,-8,·,·
O=[N+]([O-])c1nn(-c2ccc(Cl)cc2)n(O)c1=Nc1ccc(Cl)cc1,26,-2,0,7,·,·
COC(=O)c1ccc(NC(=O)CN2C(=O)CN(c3ccc(Br)cc3)C2=O)cc1,15,-1,0,9,·,·
O=C(Cc1ccc(F)cc1)NCc1ccccc1,4,5.2*,0,-5,-1,4
C=CCOc1ccccc1/C=N/NC(=O)c1cccc(I)c1,-7,11*,0,-7,0,1
CCn1nc(C)c(CN2CCC3(CC2)CC3C(=O)Nc2ccc(OC)c(Cl)c2)c1C (stereo not drawn),8,0,0,3,·,·
COCCn1c(C)cc2c(c1=O)C(c1ccc(Cl)cc1)C(C(=O)OC)=C(N)O2 (stereo not drawn),-3,0,0,8,·,·
CO/C(=N\S(=O)(=O)c1ccc(Cl)cc1)c1ccccc1,17,5.9*,0,-6,-1,-11
Cc1cc(C(=O)N2CCC(Oc3ccc(C(=O)NCCc4ccccc4)cc3)CC2)no1,2,0,0,9,·,·
O=C(NCc1cccnc1)c1ccnc(Nc2cnccn2)c1,9,6.6*,1,5,-1,3
COc1cccc(-n2nc(C(=O)NC3CCCCC3)c3ccccc3c2=O)c1,20,0,0,9,·,·
CC(=O)c1cccc(NC(=O)CSCc2cccc(Br)c2)c1,21,0,0,4,·,·
Cc1nc(N)n(N)c(=O)c1Cc1ccccc1,-9,6.4*,0,-2,1,-3
CC(=O)c1ccc(NC(=O)Nc2ccc(CC(=O)O)cc2)cc1,-3,6.6*,0,-3,0,9
COc1cccc(CNS(=O)(=O)c2ccc(-c3ncnc4[nH]ccc34)cc2F)c1,28,5.0*,0,-15,1,-7
Cc1ccc(S(=O)(=O)Nc2cc(Cl)c(O)c3ncccc23)cc1,22,-1,-1,4,·,·
COc1ccc(-c2csc(NC(=O)c3ccc(C)o3)n2)cc1,10,9.6*,0,0,0,12
NC(=O)CC(Nc1nc(Cl)ccc1[N+](=O)[O-])C(=O)O (stereo not drawn),-11,3,0,-1,·,·
CC(Nc1nc(CN(C)C2CCOCC2)nc2ccccc12)c1ccc(F)cc1 (stereo not drawn),2,7.7*,0,3,1,8
CCOc1ccc(Nc2nc(N3CCN(C)CC3)c3ccccc3n2)cc1,19,0,0,-2,·,·
COc1ccc(S(=O)(=O)Nc2ccc(Cl)cc2)cc1I,2,19*,0,9,0,6
Cc1ccc(S(=O)(=O)N2CCN(c3ccc([N+](=O)[O-])c4cccnc34)CC2)cc1,9,1,0,-18,·,·
COc1cccc(OC)c1C(=O)N(Cc1nc(-c2ccc(C)cc2)no1)C(C)C,-7,9.7*,0,14,0,-15
CCOC(=O)C1=C(C)N(c2ccc(Br)cc2)C(=O)/C1=C\c1ccc(C(=O)OC)cc1,3,16*,-1,-12,1,1
